The sample as a whole holds a higher share of hits than the screen did.
miR-122 inh – miR-122 sensor activation. Huh7 psiCHECK-miR122 Renilla luciferase sensor, 48 h. 0.14% of 340,000 active. AID 623901. activation, % at 12.5 µM;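 active = mean activation of 30% or more, with every replicate also reaching 30%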;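 note: higher luciferase signal means stronger suppression of miR-122 activity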
Hits are given with their value.

Screening O=C(Cn1c(=O)c2ccccc2n(CC(=O)N2CCCCC2)c1=O)N1CCCCC1 returned miR-122 inh 60.
For CCCNC(=O)C[C@@H]1CC[C@@H]2[C@H](COc3ccc(NS(=O)(=O)c4ccccc4C)cc3C(=O)N2C)O1 the results were miR-122 inh 66.7.
For CC(C)NC(=O)N(C)C[C@H]1Oc2cc(-c3ccccc3)ccc2S(=O)(=O)N([C@H](C)CO)C[C@@H]1C the results were miR-122 inh inactive.
For CC(=O)N(C)C[C@H]1Oc2cc(C#CC3(O)CCCC3)ccc2S(=O)(=O)N([C@@H](C)CO)C[C@H]1C the results were miR-122 inh inactive.
Screening COc1cccc(C(=O)Nc2ccc3c(c2)C(=O)N(C)[C@@H]2CC[C@@H](CC(=O)NCc4ccc(F)cc4)O[C@@H]2CO3)c1 returned miR-122 inh 37.
C[C@@H]1CCCCO[C@@H](CN(C)CC2CCCCC2)[C@@H](C)CN([C@@H](C)CO)C(=O)c2cc(NC(=O)Nc3cccc4ccccc34)ccc2O1 was read as miR-122 inh 31.0.
For C[C@@H]1CN([C@H](C)CO)C(=O)c2cc(/C=C/c3ccccc3)cnc2O[C@@H]1CN(C)S(=O)(=O)c1ccc(F)cc1 the results were miR-122 inh inactive.
`C[C@H](CO)N1C[C@H](C)[C@@H](CN(C)C(=O)C2CCC2)Oc2ncc(C#CC3CCCC3)cc2C1=O` gave miR-122 inh inactive.
For CC(C)NC(=O)N(C)C[C@@H]1Oc2cc(C3=CCCCC3)ccc2S(=O)(=O)N([C@@H](C)CO)C[C@@H]1C the results were miR-122 inh inactive.
`COCC(=O)N(C)C[C@@H]1Oc2cc(Br)ccc2S(=O)(=O)N([C@H](C)CO)C[C@@H]1C` gave miR-122 inh inactive.
COc1ccc(S(=O)(=O)Nc2ccc3c(c2)CC(=O)N([C@H](C)CO)C[C@H](C)[C@H](CN(C)Cc2ccc(C(=O)Nc4ccccc4N)cc2)O3)cc1 was read as miR-122 inh inactive.
Screening CC(=O)C1=C(c2ccc(Br)cc2)C(=O)c2ccccc2C1=O returned miR-122 inh 76.
For O=C(Nc1nc(-c2cc3ccccc3o2)cs1)c1ccc(S(=O)(=O)N2CCCC2)cc1 the results were miR-122 inh 52.
`COCC(=O)Nc1ccc2c(c1)OC[C@@H](C)N(C(C)=O)C[C@@H](C)[C@H](OC)CN(C)C2=O` gave miR-122 inh inactive.
Cc1noc(C)c1NC(=O)N(C)C[C@H]1Oc2cc(C#CCC(C)C)ccc2S(=O)(=O)N([C@@H](C)CO)C[C@@H]1C was read as miR-122 inh inactive.
`CCN(Cc1ccccc1)C(=O)c1[nH]c2ccc(OC)cc2c1C` gave miR-122 inh inactive.
`CCN(CC)S(=O)(=O)c1cc(C(=O)N(C)CC(=O)Nc2ccc(Cl)cc2)ccc1Cl` gave miR-122 inh inactive.
Cc1cc(C(=O)Nc2ccc3c(c2)C(=O)N(C)[C@H]2CC[C@H](CC(=O)N[C@@H](C)c4ccccc4)O[C@H]2CO3)no1 was read as miR-122 inh 50.0.
C[C@@H]1CN([C@@H](C)CO)C(=O)c2cccc(NC(=O)C3CCCCC3)c2O[C@@H]1CN(C)Cc1ccc(C(=O)Nc2ccccc2N)cc1 was read as miR-122 inh inactive.
`COc1ccc(NC(=O)N(C)C[C@@H]2Oc3ncc(C4=CCCC4)cc3C(=O)N([C@H](C)CO)C[C@@H]2C)cc1` gave miR-122 inh inactive.
CCC(=O)N(C)C[C@@H]1Oc2ncc(C#C[C@H](C)O)cc2C(=O)N([C@H](C)CO)C[C@H]1C was read as miR-122 inh inactive.
For CCCNC(=O)N(C)C[C@@H]1Oc2ncc(C#CCC3CCCC3)cc2C(=O)N([C@@H](C)CO)C[C@H]1C the results were miR-122 inh inactive.
Screening CCCNC(=O)N(C)C[C@H]1Oc2ncc(C#CCC3CCCC3)cc2C(=O)N([C@@H](C)CO)C[C@H]1C returned miR-122 inh inactive.
C[C@@H]1CN([C@H](C)CO)C(=O)c2cc(-c3ccncc3)cnc2O[C@H]1CN(C)C(=O)Cc1cccnc1 was read as miR-122 inh inactive.
`CC(C)C#Cc1ccc2c(c1)O[C@@H](CN(C)C(=O)CC1CC1)[C@H](C)CN([C@@H](C)CO)S2(=O)=O` gave miR-122 inh inactive.
C[C@H](CO)N1C[C@H](C)[C@H](CN(C)Cc2ccccn2)Oc2cc(-c3cccnc3)ccc2S1(=O)=O was read as miR-122 inh inactive.
COc1cc2nc(C3CCC3)n(NC(=O)C3CCCC(OC)C3)c(=O)c2cc1OC (stereo not drawn) was read as miR-122 inh 34.4.
Screening COc1cccc(-c2cnc3c(c2)C(=O)N([C@H](C)CO)C[C@H](C)[C@H](CN(C)Cc2cccc(C(F)(F)F)c2)O3)c1 returned miR-122 inh inactive.
CN1CCN(c2ccc(Cl)cc2NC(=O)c2ccc(S(=O)(=O)N3CCCCCC3)cc2)CC1 was read as miR-122 inh 39.6.
For COCC#Cc1cnc2c(c1)C(=O)N([C@H](C)CO)C[C@H](C)[C@@H](CN(C)C(=O)Cc1ccccc1)O2 the results were miR-122 inh inactive.
`C[C@@H]1CN([C@H](C)CO)C(=O)c2cc(/C=C/c3ccccc3)cnc2O[C@@H]1CN(C)C(=O)c1cccc(F)c1` gave miR-122 inh inactive.
CO[C@H]1CN(C)C(=O)c2ccc(NC(=O)c3ccccc3)cc2OC[C@@H](C)N(C)C[C@H]1C was read as miR-122 inh inactive.
`CO[C@@H]1CN(C)C(=O)c2ccc(NS(=O)(=O)c3ccc(C)cc3)cc2OC[C@@H](C)N(C)C[C@H]1C` gave miR-122 inh inactive.
Screening Cc1ccc(-c2cnc3c(c2)C(=O)N([C@@H](C)CO)C[C@@H](C)[C@@H](CN(C)C(=O)c2ccncc2)O3)cc1 returned miR-122 inh inactive.
`C[C@H]1CN([C@@H](C)CO)C(=O)c2cc(C#CCc3ccccc3)cnc2O[C@H]1CN(C)CC1CCOCC1` gave miR-122 inh inactive.
`COc1ccccc1S(=O)(=O)N(C)C[C@@H]1Oc2cc(/C=C/c3ccccc3)ccc2S(=O)(=O)N([C@@H](C)CO)C[C@H]1C` gave miR-122 inh inactive.
Screening COc1ccc(NC(=O)c2cccc(S(=O)(=O)Nc3ccc(Br)cc3)c2)cn1 returned miR-122 inh inactive.
Screening C[C@H]1CN([C@@H](C)CO)C(=O)c2cc(-c3ccc(F)cc3)cnc2O[C@@H]1CN(C)Cc1ccc(C(=O)O)cc1 returned miR-122 inh inactive.
For N#C/C(=C\c1ccc(N2CCOCC2)o1)C(=O)NCC1CCCO1 (stereo not drawn) the results were miR-122 inh 36.1.
Screening CN1C(=O)c2cc(NC(=O)c3cccc(F)c3)ccc2OC[C@@H]2O[C@H](CC(=O)Nc3ccccc3)CC[C@H]21 returned miR-122 inh 55.
`COc1ccc(NC(=O)N(C)C[C@@H]2Oc3ncc(Br)cc3C(=O)N([C@H](C)CO)C[C@@H]2C)cc1` gave miR-122 inh inactive.
`C/C=C/c1ccc2c(c1)O[C@@H](CN(C)CCC)[C@@H](C)CN([C@H](C)CO)S2(=O)=O` gave miR-122 inh inactive.
COc1ccc(C#Cc2ccc3c(c2)O[C@H](CN(C)C(=O)NC2CCCCC2)[C@H](C)CN([C@@H](C)CO)S3(=O)=O)cc1 was read as miR-122 inh inactive.
For CCCNC(=O)N1C[C@H](C)[C@@H](OC)CN(C)C(=O)c2cc(NS(=O)(=O)CC)ccc2OC[C@@H]1C the results were miR-122 inh inactive.
For COc1cccc(C(=O)Nc2cc([N+](=O)[O-])ccc2N2CCN(C)CC2)c1 the results were miR-122 inh inactive.
`COCC(=O)N(C)C[C@H]1Oc2cc(C#CC3CC3)ccc2S(=O)(=O)N([C@@H](C)CO)C[C@H]1C` gave miR-122 inh inactive.

Compound activity (PubChem BioAssay)
